Tests used:
Type in all cases: functional
[1] = test system: Plasmodium falciparum; assay: GSK_TCMDC: Inhibition of Plasmodium falciparum 3D7 in whole red blood cells, using parasite LDH activity as an index of growth. Test compounds present at 2uM
[2] = test system: Plasmodium falciparum; assay: GSK_TCMDC: Inhibition of Plasmodium falciparum Dd2 in whole red blood cells, using parasite LDH activity as an index of growth. Test compounds present at 2uM
[3] = test system: HepG2; assay: GSK_TCMDC: Percent inhibition of human HepG2 cell line. Test compounds present at 10uM.

SMILES | Inhibition [1] [%] | Inhibition [2] [%] | Inhibition [3] [%]
CC(C)NCc1ccc(-c2ccc(-c3nc4cc(C(F)(F)F)ccc4[nH]3)s2)cc1.O=C(O)C(F)(F)F | 100 | 94 | 30
CCCCCOc1ccc(/N=C2\C=C(O)C(=O)c3ccccc32)cc1 | 99 | 96 | 10
COc1ccc(NC(=O)/C=C/c2ccc(-c3ccccc3)cc2)cc1N1CCN(C)CC1.O=C(O)C(=O)O | 90 | 46 | 21
O=C(Cc1c[nH]cn1)Nc1cccc(-c2ccc(-c3nc4cc(C(F)(F)F)ccc4[nH]3)s2)c1 | 100 | 99 | 5
CC(C)N1CCC(N(Cc2ccc(-c3ccc(C(F)(F)F)cc3)cc2)C(=O)Cn2c(CCc3cccc(F)c3F)cc(=O)c3c2CCC3)CC1.O=C(O)C(O)C(O)C(=O)O | 100 | 62 | 30
COc1cccc(-c2cnc(N)c(-c3nc4cc(Cl)c(F)cc4[nH]3)c2)c1 | 100 | 26 | 37
Oc1ccc2nc(Nc3ccccc3)nc(NCCc3ccccc3)c2c1 | 100 | 100 | 20
O=C(Nc1ccc2c(c1)CCC2)c1ccc(N2CCN(c3ccncc3)CC2)cn1.O=C(O)C(F)(F)F | 99 | 58 | 56
COCCSc1nc2scc(C)c2c(=O)n1Cc1cccc(OC)c1 | 92 | 33 | 0
CCc1c[nH]c2c(N3CCCCS3(=O)=O)cc(C(=O)N[C@@H](Cc3ccccc3)[C@H](O)CNCc3cccc(OC)c3)cc12.O=CO | 86 | 91 | 0

Reference: ChEMBL document CHEMBL1157539, “Thousands of chemical starting points for antimalarial lead identification” (Nature, 2010)
